About 83,000 compounds went through this panel and 20% of them were active in at least one assay; those are over-represented in the sample as a whole.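 The test compound was applied at a single concentration to cells in 96-well plates for 48 hours, and percent growth was recorded.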 A number with no mark means an inactive call. Calls of active or inactive are those of the source. Rule for the calls: active = growth percent below 10; inactive = the rest.

This test has as its system 786-0 renal. Put plainly: NCI-60 one-dose screen, 48 h (100 = growth as untreated, 0 = no growth, -100 = all killed). The note with it: 10 µM unless noted.
`COc1cc(C2CC(c3cc(OC)c(OC)c(OC)c3)=NN2C(C)=O)ccc1OCc1ccccc1` (centres undefined): the growth is 34%.
Consider `Cc1cc(N=C2NC(=O)CS2)n[nH]1`, for which the growth was 103%.
Turning to `C=C1CC[C@@H]2[C@]3(C)COC(c4cn[nH]c4-c4ccc(OC)cc4)O[C@@H]3CC[C@@]2(C)[C@@H]1C/C=C1/C(=O)OCC1O` (some centres undefined), the growth was -89.7% (active).
For the molecule `COc1cc2c(c(OC)c1OC)C(=O)CC(c1cccc(NC(=O)c3cc(N)ccc3Cl)c1)O2` (centres undefined), the growth is 84.7%.
Consider `O=C(N=Nc1c(O)[nH]c2ccc(Cl)cc12)c1ccc2nc(-c3ccccc3)[nH]c2c1`, for which the growth is 47.4%.
Then `CNC(=O)c1cc(Oc2ccc3nc(NC(=O)Nc4cccc(OC(F)(F)F)c4)sc3c2)ccn1`, with -50.7% (active).
On to `COc1cc2c(c(OC)c1OC)C(=O)CC(c1cccc(NC(=O)c3cc([N+](=O)[O-])ccc3Cl)c1)O2` (centres undefined), for which the growth was 25.1%.
To `COc1ccc(C2=NN(C(C)=O)C(c3ccc(OCc4ccc(Cl)cc4)c(OC)c3)C2)cc1OC` (centres undefined) belongs 57.9%; to `COc1ccc2cc([C@H](C)C(=O)N/N=C/c3ccc(Br)cc3)ccc2c1`, 95.4%.
Turning to `CCCCCCCCc1ccc(C(=O)Nc2ccc(C)cc2C(=O)O)cc1C`, the growth was 104%.
For `CSc1ccccc1NC(=O)c1ccc2nn(/C(C#N)=C/c3ccccn3)nc2c1`, the growth is -96.5% (active).
Then `COCOc1ccc2c(=O)c(C)c(C(=O)N[C@@H](Cc3ccccc3)C(O)C(=O)NCCc3ccc(OC)cc3)oc2c1` (some centres undefined), with 106%; and `CSc1ccc(C(=O)Nc2ccc3nnn(/C(C#N)=C/c4ccccn4)c3c2)cc1`, with -90.3% (active).
To `COc1ccc(NC(=O)Cn2c(/C=C/c3cccc([N+](=O)[O-])c3)nc3ccccc3c2=O)cc1` belongs -15.8% (active); to `CC1(C)CC[C@]2(C(=O)Nc3ccc(Br)cc3)CC[C@]3(C)C(=CCC4[C@@]5(C)C[C@@H](O)[C@H](O)[C@@](C)(CO)C5CC[C@]43C)C2C1` (some centres undefined), -28.2% (active).
Take `N#Cc1c(-c2cccc(Cl)c2Cl)cc(-c2c[nH]c3ccccc23)[nH]c1=O`: the growth is 16.9%.
`O=c1onc(-c2cc3ccccc3nc2Cl)n1-c1cccc2ccccc12`: the growth is 73.3%.
To `CCN(CC)CCOc1ccc(Nc2ncc3cc(-c4ccc(O)c(C#N)c4)c(=O)n(C)c3n2)cc1` belongs -51.2% (active); to `Cc1ccc(NC(=O)[C@]23CCC(C)(C)CC2C2=CCC4[C@@]5(C)C[C@@H](O)[C@H](O)[C@@](C)(CO)C5CC[C@@]4(C)[C@]2(C)CC3)cc1` (some centres undefined), 17.1%.
As to `N#Cc1c(NCc2ccccc2)n[nH]c1Nc1ccccc1`, the growth was 63.3%.
Then `CCCSc1nc(NCCc2c[nH]c3ccccc23)c(C#N)c(-c2ccc(OC)cc2)n1`, with 31.9%; and `O=C(NNc1ccccc1)n1c(=O)c2ccccc2c(=O)n1-c1ccccc1`, with 92.5%; and `COc1cc(C2CC(c3cc(OC)c(OC)c(OC)c3)=NN2C(C)=O)ccc1OCc1ccc(F)cc1` (centres undefined), with 57.8%.
As for `CN1CCN(Cc2ccc(C(=O)Nc3cccc(C#Cc4cccc5[nH]nc(N)c45)c3)cc2C(F)(F)F)CC1`, the growth is -99.4% (active).
To `COc1ccc(C(=O)/C=C/c2cccc3ccccc23)cc1S(N)(=O)=O` belongs -29.8% (active).
To `O=C(/C=C/c1ccc(O)c(O)c1)NC1CCOC1O` (centres undefined) belongs 97.2%; to `C=C1CCC2C3(C)COC(c4ccccc4F)OC3CCC2(C)C1CC(O)C1=CCOC1=O` (centres undefined), 14.7%; to `COc1cc(/C=C/C(=O)c2ccc(C)cc2)ccc1Oc1nc(Nc2ccc(F)cc2)nc(N(C)C)n1`, 37.5%.
In the case of `COc1cc2oc(-c3cccc(C(=O)Nc4ccc(Cl)cc4)c3)cc(=O)c2c(OCCNC(=O)[C@@H](N)CCC(=O)O)c1OC`, the growth was 60.6%.
Then `C=C1CCC2C3(C)COC(c4ccc(F)cc4)OC3CCC2(C)C1CC(O)C1=CCOC1=O` (centres undefined), with 19.4%; and `Cc1ccc(C(SCCNCc2cc(N(C)C)ccn2)(c2ccccc2)c2ccccc2)cc1`, with -76.6% (active).
In the case of `COc1ccc(-c2c(Nn3cnnn3)no[n+]2[O-])cc1`, the growth was 53.6%.
Then `CC1=C(C(=O)c2ccccc2)C(c2cccc3ccccc23)n2c(nc3ccccc32)N1` (centres undefined), with 70.6%; and `CC1(C)CC[C@]2(C(=O)Nc3ccccc3)CC[C@]3(C)C(=CCC4[C@@]5(C)C[C@@H](O)[C@H](O)[C@@](C)(CO)C5CC[C@]43C)C2C1` (some centres undefined), with 71.1%.
